In assay [1] the target is Lysine-specific demethylase 5B (Homo sapiens) (UniProt Q9UGL1). The assay is described as follows: Optimization screen for KDM5B Histone Demethylases FDH coupled qHTS against the LOPAC library (AID 1347166). Also: 0% is about no effect. To be noted: KDM5B demethylation, FDH-coupled NADH fluorescence (FDH is formaldehyde dehydrogenase); at 57.5 µM (top of the series). In a few lines: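 KDM5BDeltaAP (200nM final) preincubated 10 min with compound, then 12.5uM H3K4Me3, 25uM a-ketoglutarate, ascorbate, Fe(II), NAD+ and FDH added; 50mM HEPES pH 7.5, 0.01% Tween-20. NADH fluorescence (340/450 nm) change over 30 min, room temperature.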
For orientation: Quantitative high-throughput screening tests each substance at several concentrations.

Assay [2] can be described thus: qHTS to identify inhibitors of the type 1 interferon - major histocompatibility complex class I in skeletal muscle: primary screen against the NCATS LOPAC collection (AID 1347405).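 Also: lytic HiBiT luminescence reporting HLA-B protein level; % is scaled to controls: 0 for no effect and ±100 for the full control effect.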 In a few lines: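 CRISPR-engineered immortalized human myoblasts (C25cl48) with HiBiT fused to endogenous HLA-B*08:01, stimulated with 4 ng/ml IFN-beta. LOPAC compounds tested as a 7-point 1:4.3 titration (top 46 uM final), 24 h at 37 C; lytic HiBiT luminescence read.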

The nature of assay [3]: qHTS for inhibitors of adenylyl cyclases using a fission yeast platform: a pilot screen against the NCATS LOPAC library (AID 1347410).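 Also: plate controls were DMSO vehicle for no effect and DPI positive control for full effect.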 An outline of the steps:
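Fission yeast qHTS: CHP2027 cells (AC9-GNAS-PDE4D2, fbp1-GFP), 5x10^6 cells/mL working density, EMM + His/Lys/Ura; LOPAC at up to 57 µM final; 18 h dark, 30C; GFP by laser cytometry. DPI positive control, DMSO vehicle.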

Assay [4] in a line: Validation qHTS assay for inhibitors of Activation Induced Cytidine Deaminase (AID): UDG Counterscreen signal (AID 1347427). Also: 0% is about no effect. An outline of the steps:
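Counterscreen read of UDG activity (2 U/mL, 4/3x) in the FRET deamination format with AID (1 uM, 4/3x), DJC20/DJC23 substrates (250 nM, 4x), 4 h at room temperature. NaOH stop, fluorescence at 560 ex/665 em.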

A short description of assay [5]: Primary qHTS for inhibitors of La Crosse Virus (LACV) - induced cell death in SH-SY5Y cells (AID 1508616).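 Also: top concentration of the series differs between compounds; 0% = infected DMSO wells and 100% = uninfected DMSO wells; higher means more rescue of cells from virus-induced death.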 In a few lines: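 SH-SY5Y cells (6000/well) plated 24 h, then given compounds by pin transfer and LACV at 0.01 MOI for 6 days at 37C. Viability measured by ATPLite luminescence, normalized to infected DMSO and uninfected DMSO.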
Assay [6] has as its target Calcium and integrin-binding protein 1 (Homo sapiens) (UniProt Q99828). The assay is described as follows: Validation qHTS for Identification of Calcium Integrin Binding protein 1 (CIB1) Competitor (AID 1508618). Also: % is scaled to controls: 0 for no effect and ±100 for the full control effect. In a few lines: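 Displacement of FITC-alphaIIb peptide (100 nM) from CIB1-GST (1 uM) is monitored by polarization in quantitative HTS format; buffer carries 5 mM CaCl2 and 125 mM NaCl at pH 7.4, incubations are at room temperature.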

Assay [7] shares this target. In words: Primary qHTS for Identification of Calcium Integrin Binding Protein 1 (CIB1) Competitor (AID 1508620).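 Also: GST tagged CIB1 binding a fluorescein labelled alphaIIb integrin peptide tracer; top concentration of the series differs between compounds; % is scaled to controls: 0 for no effect and ±100 for the full control effect.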 An outline of the steps: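 CIB1-GST (1 uM final) and compound incubated 15 min at room temperature before adding FITC-alphaIIb peptide tracer (100 nM final). Competition for binding read by fluorescence polarization (ex 480, em 540) after another 15 min at room temperature.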

Assay [8] is described as follows: Confirmatory screen NINDS Rhodamine qHTS for Zika virus inhibitors (AID 1347161). Also: nearly all actives have a fitted effect of over 60% in size. Also: potency is read from the fitted curve at half-maximal effect.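 As to activity change, negative = inhibition: purified Zika NS2B-NS3 protease with linked NS2B cofactor domain and Rhodamine110 peptide substrate; plate controls were no-inhibitor control for no effect and no-enzyme control for full effect.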 In a few lines:
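Single-chain NS2B-NS3 protease, 25 nM, pH 8.0; compounds preincubated 15 min. Activity: Rhodamine110 release from 1.5 microM substrate over 15 min, room temperature, data fitted to 4-parameter Hill.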

Assay [9] is described as follows: qHTS to identify inhibitors of the type 1 interferon - major histocompatibility complex class I in skeletal muscle: primary screen against the NCATS Mechanism Interrogation Plate v5.0 (MIPE) Libary (AID 1347411). Also: nearly all actives have a fitted effect of over 65% in size. Also: potency is read from the fitted curve at half-maximal effect.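 As to activity change, negative = inhibition: plate controls were vehicle for no effect and reference inhibitor for full effect.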 An outline of the steps: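 Immortalized human myoblasts (C25cl48) with HiBit knocked into endogenous HLA-B*08:01 were stimulated with 4 ng/ml IFN-beta and given compounds in 11-point 1:3 titration from 46 uM. After 24 h at 37 C, lytic HiBiT luminescence was read.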

In assay [10] the target is Protein phosphatase 1D (Homo sapiens) (UniProt O15297). In words: RapidFire Mass Spectrometry qHTS Assay for Modulators of WT P53-Induced Phosphatase 1 (WIP1) (AID 1347424).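 Also: amount of dephosphorylated VEPPL-S-QETFS peptide product formed by WIP1; plate controls were DMSO wells for no effect and GSK830371 inhibitor control at 10 µM for full effect.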 An outline of the steps: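 10 nM WIP1 + cpd, 1 h RT; + 2 uM VEPPL-pS-QETFS, 5 min RT; stop 0.5% formic acid; labelled product standard 1 uM; RapidFire MS. Buffer 50 mM Tris pH 7.5, 30 mM MgCl2, 1 mM TCEP.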

For assay [11] the target is unchanged. In words: Rhodamine-PBP qHTS Assay for Modulators of WT P53-Induced Phosphatase 1 (WIP1) (AID 1347425). Also: % of control where 0% means no effect. In a few lines: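 5 nM WIP1 + 10 uM Rh-PBP, 50 mM Tris pH 7.5, 30 mM MgCl2, 1 mM TCEP, 0.1 mM EGTA, BSA; cpds pinned, 1 hr RT; + 10 uM phosphopeptide; fluorescence 1-min reads x 11 min; delta = f1 - f0.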
In assay [12] the test system is Zika virus NS2B-NS3 protease (linked construct). The assay is described as follows: Primary screen NINDS Rhodamine qHTS for Zika virus inhibitors (AID 1347160). Also: nearly all actives have a fitted effect of over 55% in size. The settings on record: outcome: dose series up to 57.1 µM unless noted. An outline of the steps: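 Kinetic fluorescence (Ex 480 nm, Em 540 nm) over 15 min with 1.5 microM Rhodamine110 peptide and 25 nM linked protease.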

The nature of assay [13]: qHTS to identify inhibitors of the type 1 interferon - major histocompatibility complex class I in skeletal muscle: primary screen against the NCATS Pharmaceutical Collection (AID 1347407). Also: % is scaled to controls: 0 for no effect and ±100 for the full control effect. An outline of the steps: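 Luminescence from HiBiT-tagged endogenous HLA-B*08:01 served as the read-out of IFN-beta-induced MHC class I in CRISPR-engineered C25cl48 myoblasts. Cells received 4 ng/ml IFN-beta plus compound (high final 46 uM, […]) for 24 h.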

Assay [14] can be described thus: HepG2 cells viability qHTS for Zika virus inhibitors (AID 1347168). Also: % is scaled to controls: 0 for no effect and ±100 for the full control effect. In a few lines:
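Compounds were tested in concentration series on cells grown in DMEM containing 4% FBS. After 24 to 48 hours, cellular ATP was measured by luminescence with CellTiter Glo.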

A short description of assay [15]: Tertiary RLuc qRT-PCR qHTS assay for Zika virus inhibitors (AID 1347169). Also: top concentration of the series differs between compounds; % is scaled to controls: 0 for no effect and ±100 for the full control effect; nearly all actives have a fitted effect of over 55% in size. An outline of the steps: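 Vero, 1,000 cells/well, o/n 37 C; cpd pinned in DMSO; ZIKV-RLuc Cambodian, MOI 1-2, 48-72 h 37 C; live-cell RLuc substrate, lum read at 1-1.5 h.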
On the technique in general: Real-time PCR tracks product formation cycle by cycle.

Unmarked numbers belong to inactive results. Inconclusive results are not listed. Activity calls are given as the source filed them. Calls follow the shape of the dose curve; as a rule, active = well fitted curve in the direction sought with a large enough effect; inconclusive = small, poorly fitted or top-dose-only effect, or another doubt; inactive = no such curve, though single readings can be large; an effect the other way counts as inactive or inconclusive.

Sequence of Protein phosphatase 1D (Homo sapiens) (O15297 whole entry, looked up): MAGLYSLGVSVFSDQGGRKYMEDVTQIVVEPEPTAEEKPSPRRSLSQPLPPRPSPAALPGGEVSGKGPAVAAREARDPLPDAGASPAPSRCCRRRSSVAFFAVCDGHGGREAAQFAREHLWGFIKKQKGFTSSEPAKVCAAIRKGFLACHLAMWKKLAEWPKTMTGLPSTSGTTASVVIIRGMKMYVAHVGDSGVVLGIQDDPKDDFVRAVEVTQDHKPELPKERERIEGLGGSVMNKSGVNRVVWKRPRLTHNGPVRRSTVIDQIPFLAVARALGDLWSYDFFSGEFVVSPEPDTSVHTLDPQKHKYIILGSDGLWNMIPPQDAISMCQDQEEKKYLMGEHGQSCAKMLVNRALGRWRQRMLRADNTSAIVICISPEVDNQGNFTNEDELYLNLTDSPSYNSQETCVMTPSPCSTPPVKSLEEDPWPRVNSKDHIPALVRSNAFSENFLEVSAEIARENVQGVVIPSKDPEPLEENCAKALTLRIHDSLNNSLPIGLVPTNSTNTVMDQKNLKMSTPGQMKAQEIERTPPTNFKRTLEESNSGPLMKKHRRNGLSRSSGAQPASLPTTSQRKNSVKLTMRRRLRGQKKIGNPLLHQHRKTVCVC
Sequence of Calcium and integrin-binding protein 1 (Homo sapiens) (Q99828 whole entry, looked up): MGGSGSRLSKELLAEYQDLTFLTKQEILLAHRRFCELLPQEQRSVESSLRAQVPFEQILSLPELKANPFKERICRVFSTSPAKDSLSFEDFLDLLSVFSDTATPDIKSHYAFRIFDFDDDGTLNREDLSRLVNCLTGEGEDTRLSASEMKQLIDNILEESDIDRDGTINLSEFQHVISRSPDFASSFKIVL
Sequence of Lysine-specific demethylase 5B (Homo sapiens) (Q9UGL1 whole entry, looked up): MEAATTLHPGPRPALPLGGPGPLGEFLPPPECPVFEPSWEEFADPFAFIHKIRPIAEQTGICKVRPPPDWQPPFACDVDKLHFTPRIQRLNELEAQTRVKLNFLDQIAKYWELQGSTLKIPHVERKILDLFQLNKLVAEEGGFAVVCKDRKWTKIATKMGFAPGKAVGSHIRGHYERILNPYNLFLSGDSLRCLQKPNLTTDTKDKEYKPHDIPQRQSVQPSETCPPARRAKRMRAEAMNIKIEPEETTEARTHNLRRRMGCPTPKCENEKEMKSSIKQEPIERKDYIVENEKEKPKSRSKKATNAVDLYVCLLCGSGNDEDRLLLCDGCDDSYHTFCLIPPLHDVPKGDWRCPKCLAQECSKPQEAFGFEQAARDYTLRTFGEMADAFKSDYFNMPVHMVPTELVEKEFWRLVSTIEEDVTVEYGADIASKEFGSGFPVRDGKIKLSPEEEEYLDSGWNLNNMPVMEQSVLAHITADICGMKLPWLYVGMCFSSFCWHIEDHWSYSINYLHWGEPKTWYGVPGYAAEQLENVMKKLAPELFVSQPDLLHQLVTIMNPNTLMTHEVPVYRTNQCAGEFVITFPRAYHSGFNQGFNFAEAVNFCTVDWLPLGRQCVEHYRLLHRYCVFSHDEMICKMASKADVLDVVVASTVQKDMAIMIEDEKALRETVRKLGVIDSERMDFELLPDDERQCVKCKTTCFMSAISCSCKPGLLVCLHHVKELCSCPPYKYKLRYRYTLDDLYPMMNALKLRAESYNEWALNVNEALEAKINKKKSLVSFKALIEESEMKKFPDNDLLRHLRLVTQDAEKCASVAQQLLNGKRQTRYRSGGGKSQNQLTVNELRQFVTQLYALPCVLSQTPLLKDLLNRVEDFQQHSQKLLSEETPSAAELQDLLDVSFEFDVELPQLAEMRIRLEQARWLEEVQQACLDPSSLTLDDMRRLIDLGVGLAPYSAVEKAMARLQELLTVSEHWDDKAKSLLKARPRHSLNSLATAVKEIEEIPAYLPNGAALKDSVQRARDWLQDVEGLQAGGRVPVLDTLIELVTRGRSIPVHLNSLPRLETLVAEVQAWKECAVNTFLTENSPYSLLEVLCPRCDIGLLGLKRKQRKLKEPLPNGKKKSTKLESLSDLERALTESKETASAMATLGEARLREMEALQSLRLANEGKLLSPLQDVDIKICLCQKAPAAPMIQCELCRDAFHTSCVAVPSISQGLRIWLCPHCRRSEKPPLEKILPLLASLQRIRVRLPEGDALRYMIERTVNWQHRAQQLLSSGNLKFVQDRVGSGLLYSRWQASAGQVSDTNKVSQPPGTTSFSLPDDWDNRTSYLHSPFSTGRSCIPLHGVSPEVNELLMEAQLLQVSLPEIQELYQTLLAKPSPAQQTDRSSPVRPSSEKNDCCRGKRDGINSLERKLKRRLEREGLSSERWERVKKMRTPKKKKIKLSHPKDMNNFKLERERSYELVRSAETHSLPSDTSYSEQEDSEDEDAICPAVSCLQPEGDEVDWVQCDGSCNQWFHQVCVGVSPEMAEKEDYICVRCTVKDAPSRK

In the case of `CC1CC2C3CCC4=CC(=O)C=C[C@]4(C)[C@@]3(F)[C@@H](O)C[C@]2(C)[C@@]1(O)C(=O)CO` (stereo partly specified), the activity, negative = inhibition in assay [1] is -6.72%. The molecule was classed as inactive in assay [2], in assay [3], in assay [4], in assay [6] and in assay [7]. For the same molecule, the Potency result in assay [5] is “inactive”.

Take `COc1cc(NCc2ccc3nc(N)nc(N)c3c2C)cc(OC)c1OC`: the Potency result in [8] and in assay [5] was “inactive” throughout. Besides, the Potency in assay [9] is 26.2 µM (active). Moreover, the molecule was called inactive in assay [10], in assay [11] and in [7].

As to `CN(C)CCc1c[nH]c2ccc(C[C@H]3COC(=O)N3)cc12`, the outcome in [12], in assay [10], in [11] and in assay [7] was inactive. Further, the Potency result in [13] and in assay [5] was “inactive” in each case.

On to `CCCCc1oc2ccc(NS(C)(=O)=O)cc2c1C(=O)c1ccc(OCCCN(CCCC)CCCC)cc1`, for which the outcome in [12] is “inactive; activator”. Also, the molecule was called inactive in [10], in assay [11] and in assay [7]. For the same molecule, in assay [5], the Potency entry is “inactive”.

Take `O=C(O)C1CCCN(CCC=C(c2ccccc2)c2ccccc2)C1` (stereo unspecified): in assay [1], the activity, negative = inhibition was -3.3%. In addition, the outcome in assay [2], in assay [3], in assay [4], in assay [6] and in assay [7] was inactive. The Potency result in assay [9] and in assay [5] was “inactive” in each case.

With `N[C@@H](Cc1ccc(O)c(O)c1)C(=O)O`, the activity, negative = inhibition in assay [1] is 0.726%. In addition, the Potency entry in [5] is “inactive”. In addition, the result in assay [6] and in [7] was inactive.

As to `CNC1CCCN(c2c(F)cc3c(=O)c(C(=O)O)cn(C4CC4)c3c2OC)C1` (stereo unspecified), the Potency entry in assay [8], in assay [14], in [15], in [13], in [9] and in assay [5] was “inactive” each time. Also, the molecule was classed as inactive in [10], in assay [11] and in [7].

Turning to `COc1ccc(-c2ccc3cc(C(=O)O)ccc3c2)cc1C12CC3CC(CC(C3)C1)C2`, the Potency result in [8], in [13], in assay [9] and in [5] was “inactive” in each case. Besides, the activity change, negative = inhibition in assay [15] was -1.33% [at 5.25 µM]. Further, the molecule was called inactive in assay [11] and in [7].

`CC[C@H](C)C(=O)O[C@H]1C[C@@H](C)C=C2C=C[C@H](C)[C@H](CC[C@@H]3C[C@@H](O)CC(=O)O3)[C@H]21`: in assay [12], the outcome was “inactive [at 33.1 µM]”. Also, the Potency entry in [13], in [9] and in assay [5] was “inactive” in each case. The call in assay [10], in assay [11] and in assay [7] was inactive.

As to `Nc1nc(N)c2nc(CNc3ccc(C(=O)NC(CCC(=O)O)C(=O)O)cc3)cnc2n1` (stereo unspecified), the Potency in [8] was 55.3 µM (active). Besides, the activity, negative = inhibition in [1] was -994% (active). Besides, the Potency entry in assay [14], in assay [15], in [9] and in assay [5] was “inactive” in each case. Moreover, the molecule was called inactive in [2], in assay [3], in [4] and in [7].

As to `COc1cc2ncnc(Nc3cccc(Cl)c3)c2cc1OC`, the molecule was called inactive in assay [12], in assay [3], in assay [4], in assay [6] and in assay [7]. Also, in assay [9], the Potency was 29.4 µM (active). For the same molecule, the Potency entry in assay [5] is “inactive”.

In the case of `O=P(O)(O)C(O)(Cc1cccnc1)P(=O)(O)O`, the outcome in assay [12] is “inactive [at 4.91 µM]”. Moreover, the Potency result in assay [13], in assay [9] and in [5] was “inactive” in each case. The result in assay [10], in assay [11] and in assay [7] was inactive.

Consider `CCCCS(=N)(=O)CCC(N)C(=O)O` (stereo unspecified), for which the activity, negative = inhibition in assay [1] is -3.95%. For the same molecule, the molecule was classed as inactive in [2], in assay [3], in [4], in assay [6] and in assay [7]. Also, the Potency entry in assay [9] and in assay [5] was “inactive” in each case.
